Measurements: paper PMC5540273 (PLoS ONE, 2017)

System: T1, OSR1
T1 construct: gene OXSR1
Details: concentration: 1 μM, replicates: in singlicate; n = 1
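Further: KINOMEscan kinase panel screen.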

SMILES | %Inh
COc1cc2ncn(-c3cc(OCC4CCCO4)c(C(N)=O)s3)c2cc1OC (stereo not shown) [GSK204607] | 0%
COc1ccccc1-c1ccc2c(NC(=O)C3CC3)n[nH]c2n1 [SB-711239] | 64%
Cc1cccc(-c2cc(Nc3ccncc3)c3ccccc3n2)n1 [GSK223675] | 6%
COc1ccc(Nc2nccc(-c3cccc(NC(=O)c4cc5cc(F)ccc5[nH]4)c3)n2)cc1 [GSK1229782] | 18%
COc1ccc(Nc2nccc(NCCNC(=O)Nc3ccccc3F)n2)cc1 [GSK1379901] | 8%
NC(=O)c1nnc2ccccc2c1N | 31%
CC(C)(C)c1ccc(C(=O)Nc2cn3cc(Cl)ccc3n2)cc1 | 0%
COc1cccc(NC(=O)NC2CCN(c3ccnc(Nc4ccc(F)cc4)n3)C2)c1 (stereo not shown) [GSK1379721] | 4%
Cc1ccc(-c2cc(-c3c[nH]nc3-c3ccccn3)ccn2)cc1 [GW684088] | 5%
Cc1cc(N2Cc3ccccc3C2)nc(Nc2ccc(S(=O)(=O)N3CCOCC3)cc2)n1.Cl [GSK1669917] | 0%
CC(C)(C)c1ccc(C(=O)Nc2cn3cc(-c4cccnc4)ccc3n2)cc1 | 0%
Cc1ccccc1-n1cnc2c(N)ncnc21 [SKF-97510] | 0%
Fc1cccc(COc2nnc(-c3ccc4c(c3)CCO4)o2)c1 | 0%
Cc1ccc(C(=O)Nc2ccc(Nc3ccnc4cc(-c5ccccn5)ccc34)cc2O)cc1.Cl [GW440146] | 1%
CS(=O)(=O)c1ccc(-c2c(-c3ncn[nH]3)sc(N3CCOCC3)c2C#N)cc1 | 0%
COc1cc2nccc(Nc3ccc(NC(=O)c4ccc(C)cc4)c(O)c3)c2cc1OC.Cl [GW440132] | 17%
COC(=O)c1c(-c2ccccc2)c2cc(OC)ccc2c(=O)n1Cc1ccccc1 | 0%

SMILES | %Inh
O=C(O)COc1ncnc2cc(-c3ccc4[nH]ncc4c3)sc12 | 34%
COc1ccc(C2=C(Nc3cccc(C(=O)O)c3)C(=O)NC2=O)cc1 [SB-390765] | 22%
CCn1c(-c2ccccn2)nc2cnccc21 [SB-736398] | 0%
Cn1ccc2ncnc(Oc3ccc(Nc4nc5ccccc5[nH]4)cc3)c21 | 0%
O=C(Nc1n[nH]c2cc(-c3cccc(F)c3F)ccc12)C1CC1 [SB-733894] | 0%
Clc1cc(Cl)cc(Nc2ccnc(Nc3cc(Cl)cc(Cl)c3)n2)c1 [GSK175726] | 0%
Cc1cccc(-c2nc(Nc3ccncc3)c3ccccc3n2)n1 [GW855857] | 0%
CCCc1ccc(S(=O)(=O)NC2CCN(c3ccnc(Nc4ccc(F)cc4)n3)C2)cc1 (stereo not shown) [GSK1379715] | 17%
COc1ccc(CNC(=O)NC2CCN(c3ccnc(Nc4cc(OC)c(OC)c(OC)c4)n3)C2)cc1 (stereo not shown) [GSK1379748] | 0%
Cc1c(O)cccc1Nc1ccnc2ccc(C(F)(F)F)cc12.Cl [GW466413] | 0%
Cc1c(Cn2ccn3c(=O)cc(N4CCOCC4)nc23)cccc1C(F)(F)F [GSK2289044] | 8%
COC(=O)c1c(-c2ccccc2)c2cc(C(=O)O)ccc2c(=O)n1Cc1ccccc1 | 0%
Cl.c1ccc(-c2n[nH]cc2-c2ccnc(-c3ccc(CN4CCOCC4)cc3)c2)nc1 [GW776245] | 0%
Cc1cc(NCC(c2ccccc2)c2ccccc2)nc(NCc2ccc(C(F)(F)F)cc2)n1 [GW497681] | 3%
COc1cccc(-c2cc(-c3c[nH]nc3-c3ccccn3)ccn2)c1 [GW680338] | 0%
O=C(Nc1ccccc1)Nc1cccc(Oc2ccc3nccn3n2)c1 | 0%
Nc1ncnc2[nH]c(-c3ccccc3)nc12 [AH5015] | 17%
